# Screening results deposited in PubChem by National Center for Advancing Translational Sciences (NCATS).
# In the library only some 12% were active in any assay of this set; here they are far more common.
# Sfp inh: inhibitors of Bacillus subtilis Sfp phosphopantetheinyl transferase; Q9F4F7; Biochemical Sfp PPTase activity, qHTS; hit rate 3.5% among 310,000; Potency, µM, for the others: largest response in the series, negative = inhibition, usual class: inhibitors;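 note: the enzyme is Sfp with the accession as filed and its product quenches rhodamine fluorescence; 0% = enzyme reaction without inhibitor and -100% = no enzyme wells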
#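 After 15 min at room temperature with compound, 15 nM Sfp received 5 uM rhodamine-CoA plus 12.5 uM BHQ-2-ybbR (50 mM Hepes pH 7.6, 10 mM MgCl2). Rate came from the fluorescence difference over 30 min, ex 525/em 598 nm.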
# JMJD2A Tudor inh: JMJD2A Tudor domain (human) inhibition; Potency, µM (highest dose often 114 µM), inactives show at the highest dose activity change, negative = inhibition, actives largely listed as inhibitors; AlphaScreen JMJD2A-Tudor / H3K4me3 peptide binding; AID 504339; O75164; hit rate 4.4% among 390,000; note: % is set by controls: 0 for no effect and ±100 for the full control effect; nearly all actives have a fitted effect of over 50% in size
# G9a block: inhibitors of human histone lysine methyltransferase G9a. Q96KQ7. G9a H3K9 monomethylation, AlphaScreen, 2 h. Potency, µM (top dose mostly 102 µM), inactives show at the top dose activity, negative = inhibition, hits mostly inhibitors. hit rate 8.8% among 350,000; note: % is set by controls: 0 for no effect and ±100 for the full control effect; nearly all actives have a fitted effect of over 75% in size
#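 Readings reflect AlphaScreen signal from monomethyl-H3K9 antibody detection. HMT at 20 nM; substrate b-H3K9 500 nM; cofactor SAM 20 uM; 2 h RT reaction; compounds tested as titrations in qHTS with 15 min preincubation.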
# HP1b chromo inh: blocks HP1-beta chromodomain binding to methylated histone tails. P83916. Potency, µM (series often up to 114 µM), without a hit: at the highest dose activity change, negative = inhibition, most hits filed as inhibitors. AlphaScreen HP1-beta / biotin-H3K9me3 peptide binding. hit rate 0.56% among 390,000; note: nearly all actives have a fitted effect of over 70% in size
#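 AlphaScreen: HP1-beta (50 nM) preformed 30 min with biotin-H3(1-18)K9me3 peptide (50 nM) in PBS pH 7.4, 0.01% Tween-20. Compound added for 30 min at RT, then streptavidin donor/nickel chelate acceptor beads (10 ug/mL) for 30 min.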
# TDP1 block: TDP1 (human) enzyme inhibition. Q9NUW8. recombinant TDP1, AlphaScreen DNA substrate cleavage. Potency, µM (highest dose often 130 µM), for inactives: at the top dose activity change, negative = inhibition, usual class: inhibitors. hit rate 0.28% among 350,000. AID 485290; note: % is set by controls: 0 for no effect and ±100 for the full control effect; nearly all actives have a fitted effect of over 40% in size
# Target sequence (Q9NUW8 whole entry, looked up): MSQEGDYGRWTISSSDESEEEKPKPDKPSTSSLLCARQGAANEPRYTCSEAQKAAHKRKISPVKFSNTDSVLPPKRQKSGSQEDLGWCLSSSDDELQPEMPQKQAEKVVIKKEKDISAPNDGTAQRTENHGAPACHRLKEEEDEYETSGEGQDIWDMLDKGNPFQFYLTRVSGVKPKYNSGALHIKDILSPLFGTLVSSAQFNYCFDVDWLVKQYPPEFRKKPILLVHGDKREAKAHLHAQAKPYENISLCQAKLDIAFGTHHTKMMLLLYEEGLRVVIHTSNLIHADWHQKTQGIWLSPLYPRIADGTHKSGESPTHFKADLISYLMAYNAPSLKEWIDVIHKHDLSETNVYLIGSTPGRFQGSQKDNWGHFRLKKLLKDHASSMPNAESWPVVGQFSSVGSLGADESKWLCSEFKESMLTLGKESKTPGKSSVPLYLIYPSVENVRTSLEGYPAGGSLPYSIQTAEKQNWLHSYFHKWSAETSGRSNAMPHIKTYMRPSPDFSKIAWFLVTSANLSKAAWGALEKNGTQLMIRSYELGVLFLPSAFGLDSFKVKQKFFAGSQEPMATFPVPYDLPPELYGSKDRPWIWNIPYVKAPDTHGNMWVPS
#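 Signal: AlphaScreen proximity between streptavidin donor and anti-FITC acceptor beads on intact substrate. Reaction: Tdp1 1 nM, substrate 15 nM final, 5 min RT after 15 min compound preincubation.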
# BAZ2B inh: inhibitors of human BAZ2B bromodomain; hit rate 4.4% among 360,000; Q9UIF8; AID 504333; AlphaScreen BAZ2B-H3K14Ac peptide displacement; Potency, µM (highest dose often 114 µM), without a hit: at the top dose activity change, negative = inhibition, hits mostly inhibitors; note: % is set by controls: 0 for no effect and ±100 for the full control effect; nearly all actives have a fitted effect of over 60% in size
#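 Complex of BAZ2B and biotin-H3K14Ac (50 nM apiece) forms over 30 min at RT, then faces library compounds up to 110 uM for another 30 min; AlphaScreen beads added, 20 min dark incubation, luminescence read.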
# The depositor's hits bear a star; ? = inconclusive; . = not tested or not shown; [ ] = another dose, or the depositor's remark. Calls come from the whole dose curve; as a rule, active = well fitted curve in the direction sought with a large enough effect; inconclusive = small, poorly fitted or top-dose-only effect, or another doubt; inactive = no such curve, though single readings can be large; an effect the other way counts as inactive or inconclusive. Potency is the fitted concentration of half-maximal effect.
SMILES,Sfp inh,JMJD2A Tudor inh,G9a block,HP1b chromo inh,TDP1 block,BAZ2B inh
COc1ccc(/C(C)=N/NC(=O)CNC(=O)/C=C\c2ccco2)cc1,0%,?,-29%,-7%,-14%,79µM*
Cc1ccc(-c2nc(-c3ccccn3)no2)cc1,-4%,-2%[57.1 µM],-10%[12.7 µM],45%,4%,8%
CCc1cc(-c2[nH]ncc2-c2ccc([N+](=O)[O-])cc2)c(O)cc1OC,-23%,50µM*,50µM*,?,.,40µM*
CCOc1ccc(CCNC(=O)c2cc3n(n2)CCCN(Cc2ccc(C)cc2)C3=O)cc1OCC,.,-4%,32%[59 µM],74%,9%,-10%
NS(=O)(=O)c1ccc(N/N=C/c2ccc(O)c(O)c2O)c([N+](=O)[O-])c1,4µM*,8.9µM*,.,13µM*,-10%,35µM*
CCC(Sc1nc(C)cc(C)n1)C(=O)Nc1nccs1 (centres undefined),-20%,-7%,.,39%,3%,?
COc1ccc(-c2nn(-c3ccccc3)cc2CN(C)CCn2ccnc2C)c(F)c1,-25%,-21%,-1%[59 µM],26%,.,?
Cc1cc(C2=NNC(=NC3CC3)SC2)c(C)n1-c1c(C)n(C)n(-c2ccccc2)c1=O,?,-6%,?,25%,3%,-11%
CN(C)c1ccc(NC(=O)C[n+]2ccccc2)cc1,6%,?,50µM*,-5%,.,-26%
COc1cc(NC(C)CCCNC(C)C)c2ncccc2c1OC (centres undefined),.,0.89µM*,.,?,.,.
CC(C)(C)c1ccc(-c2n[nH]c(=S)n2-c2ccccc2)cc1,16%,-20%,2.8µM*,49%,.,12%
O=C(NNS(=O)(=O)c1ccccc1F)c1cc(-c2ccccc2)n[nH]1,11%,-13%,7%,11%,.,-38%
O=C(CSCc1ccc(F)cc1)N1CCc2c([nH]c3ccccc23)C1c1ccc(F)cc1 (centres undefined),.,?,-29%[59 µM],7%[57 µM],5%,-27%
CCCN1C(=O)/C(=C/c2ccccc2OCc2ccc(C(=O)O)cc2)NC1=S,10%,-28%,?,-25%,3%,-29%
COc1ccc2c(=O)c3c(=O)n(CCc4ccccc4)c(C(C)C)nc3oc2c1,7%,-6%,.,24%,5%,-4%
CC(C)n1c(O)c(N=NC(=O)Cc2csc(N3CCOCC3)n2)c2ccccc21,-2%,-25%,?,19%,8%,40µM*
COC(=O)c1c(NC(C)=O)sc2c1CCCCC2,56µM*,-12%,8.9µM*,-13%,8%,?
COc1ccc2ccccc2c1/C=N/N1C(=O)CSC1=S,?,?,?,-18%,3%,.
COc1ccc([C@@H]2[C@@H]3C(=O)N(C(C)(C)C)C(=O)[C@@H]3[C@]3(C)C(=O)N(c4ccc(C(F)(F)F)cc4)C(=O)N23)cc1,13%,-26%,2%,43%,.,-25%
CC(=C\c1ccccc1)/C=C1/SC(=S)N(CCC(=O)Nc2ccccn2)C1=O,0%,.,40µM*,.,11%,?
CNC(=S)N(Cc1ccc(OC)cc1)C1CC(=O)N(c2ccc(OC)cc2)C1=O (centres undefined),11%,-16%,-10%[59 µM],?,-8%,7%
Cc1cccc(N=Cc2[nH]c3ccc(Br)c(Cl)c3c2O)c1,-18%,?,10µM*,?,4%,-13%
C=CCOCC1CN2C(CCC(C)C2c2ccc(Br)cc2)C(=O)O1 (centres undefined),3%,.,.,.,7%[21 µM],.
Cc1ccc(NC(=O)[C@@H](c2ccccc2)N2Cc3ccccc3C2=O)cc1,.,-19%,-6%[59 µM],19%,1%,-25%
